Laboratory results published in PubChem BioAssay.
Results filed as inconclusive are left out. Calls of active or inactive are those of the source. Cut-off read from the data, not from the text of the source, unless noted: active = inhibition above about 80%; inactive = the rest.

What was measured:
[1] = growth inhibition of DIPG glioma cells, dose response, cell-based, SU-DIPG-XVII, MIPE5.0, CellTiter-Glo, qHTS (AID 1347060; cut-off not given, nearly all actives have AC50 up to about 26 µM); details: SU-DIPG-XVII viability, CellTiter-Glo ATP luminescence
[2] = growth inhibition of DIPG glioma cells, dose response, cell-based, SU-DIPG-XIII, MIPE5.0, CellTiter-Glo, qHTS (AID 1347064; cut-off not given, nearly all actives have AC50 up to about 23 µM); details: SU-DIPG-XIII viability, CellTiter-Glo ATP luminescence
[3] = viability loss in pontine glioma line – cell-based, SU-DIPG-XXV, MIPE5.0, CellTiter-Glo, qHTS, dose response (AID 1347065; cut-off not given, nearly all actives have AC50 up to about 26 µM;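 note: cells exposed to compound for 48 hours before ATP readout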); details: CellTiter-Glo ATP luminescence
[4] = JHH-DIPG-1 glioma cell viability, MIPE5.0 library, CellTiter-Glo luminescence, qHTS (AID 1347067; cut-off not given, nearly all actives have AC50 up to about 26 µM;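 note: cells exposed to compound for 48 hours before readout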); details: JHH-DIPG-1 glioma viability, CellTiter-Glo ATP luminescence
[5] = SU-DIPG-XXV glioma cell viability, MIPE5.0 library, qHTS (AID 1347068; cut-off not given, nearly all actives have IC50 up to about 30 µM)
[6] = sensitizers of A549 cells to miR-34 induction, primary screen, imaging, A549 dox-inducible miR-34, nuclei and caspase counts (AID 1347080;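 active = compounds whose cell count with miR-34 switched on is under 0.7 times the count with it off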); details: A549 miR-34 inducible, Hoechst nuclei count, 48 h
[7] = survival rescue of mitochondrial mutant cells in low glucose, primary screen, MELAS cybrids, Rieske KO mouse fibroblasts, CellTiter-Glo (AID 1508586;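 active = mean z-score across replicates of 1.96 or higher in either the MELAS or the Rieske mutant cell line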;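 note: z relative to plate mean and SD of compound and empty wells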)
[8] = LFS_MB_P medulloblastoma growth inhibition, cell-based, chromothripsis tumors, cisplatin or BGB combos (AID 1671449); details: LFS_MB_P medulloblastoma cells;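 note: cells exposed for 96 hours; 0% = vehicle DMSO and 100% = killing by high DMSO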
[9] = HDN33 neuroblastoma growth inhibition, cell-based, chromothripsis tumors, cisplatin or BGB combos (AID 1671450); details: HDN33 neuroblastoma cells, stronger effect = higher value;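 note: cells exposed to compound for four days; 0% = vehicle DMSO and 100% = cell killing by high DMSO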
[10] = ICB984 medulloblastoma cell growth inhibition, synergistic combos for chromothripsis tumors, cisplatin or BGB combos (AID 1671451; call rule not given here;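 note: cells exposed for 96 hours before readout; 0% = vehicle DMSO and 100% = killing by high DMSO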); details: ICB984 medulloblastoma cells, drug combinations, stronger effect = higher value
[11] = LFS_MB_1R medulloblastoma cell growth inhibition, synergistic combos for chromothripsis tumors, cisplatin or BGB combos (AID 1671452); details: LFS_MB_1R medulloblastoma cells, stronger effect = higher value;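 note: cells exposed for 96 hours before readout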
[12] = HTB85 osteosarcoma cell growth inhibition, synergistic combos for chromothripsis tumors, BGB or cisplatin IC20 combos (AID 1671453); details: HTB85 osteosarcoma cells, drug combinations, stronger effect = higher value;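 note: cells exposed for 96 hours before readout; 0% = vehicle DMSO and 100% = high DMSO killing control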
[13] = CRL2098 osteosarcoma cell growth inhibition, synergistic combos for chromothripsis tumors, BGB or cisplatin IC20 combos (AID 1671454); details: CRL2098 osteosarcoma cells, drug combinations, stronger effect = higher value;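 note: cells exposed for 96 h before readout; 0% = vehicle DMSO and 100% = killing by high DMSO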
[14] = HD-MB03 medulloblastoma cell growth inhibition, synergistic combos for chromothripsis tumors, BGB or cisplatin IC20 combos (AID 1671455; in the data active = inhibition above about 83%;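 note: 0% = vehicle DMSO and 100% = high DMSO as cytotoxic control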); details: HD-MB03 medulloblastoma cells, stronger effect = higher value
[15] = UWB1.289 ovarian carcinoma cell growth inhibition, synergistic combos for chromothripsis tumors, BGB or cisplatin combos (AID 1671456); details: UWB1.289 ovarian carcinoma cells, stronger effect = higher value;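 note: cells exposed to compound for four days; 0% = vehicle DMSO and 100% = killing by high DMSO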
[16] = MDA-MB-436 breast carcinoma cell growth inhibition, synergistic combos for chromothripsis tumors, BGB or cisplatin combos (AID 1671458; call rule not given here;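 note: cells exposed for 96 hours; 0% = vehicle DMSO and 100% = killing by high DMSO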); details: MDA-MB-436 breast carcinoma growth inhibition, drug combinations, stronger effect = higher value
[17] = growth inhibition of BT084 medulloblastoma cells, cell-based, ICGC_MB145, cisplatin and BGB IC40 combos (AID 1671461); details: drug combinations, stronger effect = higher value;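 note: cells exposed to drugs for 96 hours; 0% = vehicle DMSO and 100% = high DMSO full killing control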
[18] = growth inhibition of RCMB18 medulloblastoma cells, cell-based, cisplatin and BGB IC40 combos (AID 1671462); details: stronger effect = higher value;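 note: cells exposed to compound for four days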
[19] = growth inhibition of CRL1545 osteosarcoma cells, cell-based, cisplatin and BGB IC20 combos (AID 1671464); details: stronger effect = higher value;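 note: cells exposed to compound for 96 hours before readout; 0% = vehicle DMSO and 100% = high DMSO killing control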
[20] = measured here: combination with BGB IC40, at 0.05 µM
[21] = measured here: with BGB IC20 combination, at 0.5 µM
[22] = measured here: with cisplatin IC20 combination, at 0.5 µM
[23] = measured here: combination with cisplatin, at 0.5 µM

Q: What does the source list for Cc1cc(C)cc(NC(=O)Cc2ccc(OC(C)(C)C(=O)O)cc2)c1?
A: outcome [1]: inactive; outcome [2]: inactive; outcome [3]: inactive; outcome [4]: inactive; outcome [5]: inactive; fold change ([6]; stronger effect = lower value, cell number ratio, induced over uninduced): 0.94 (inactive); fold change ([6]; measured here: relative caspase fold change +Dox/-Dox): 0.66; cell count ([6]; measured here: total cells with miR-34 induction, stronger effect = lower value): 8990; cell count ([6]; measured here: total cells without miR-34 induction): 9560; z-score ([7]; MELAS cybrid survival, CellTiter-Glo 48 h, stronger effect = higher value): -0.243 (inactive); z-score ([7]; Rieske KO mouse fibroblast survival, CellTiter-Glo 72 h): -0.194

Q: Which outcome [1] does the source give for COc1ccc(C(=O)C2CCN(CC(=O)N(Cc3nc4c(c(=O)[nH]3)COCC4)CC3CC3)CC2)cc1 here?
A: The outcome was “inactive”.

Q: What about the outcome [2] of the same molecule?
A: The outcome was “inactive”.

Q: And the outcome [3]?
A: The outcome was “inactive”.

Q: And the outcome [4]?
A: The outcome was “inactive”.

Q: What about the outcome [5] of the same molecule?
A: Its outcome is “inactive”.

Q: What about the inhibition ([8]; at 0.5 µM, stronger effect = higher value) of the same molecule?
A: Its inhibition is -26.8% (inactive).

Q: And the inhibition ([8]; measured here: combination with BGB IC20, at 0.005 µM)?
A: Its inhibition is -22.7%.

Q: What about the inhibition ([8]; measured here: combination with BGB IC40, at 0.005 µM) of the same molecule?
A: Its inhibition is -42.7%.

Q: And the inhibition [8, 20]?
A: Its inhibition is -55.1%.

Q: And the inhibition ([8]; measured here: combination with cisplatin, at 0.5 µM, stronger effect = higher value)?
A: The inhibition was -22.8%.

Q: What about the inhibition ([8]; measured here: combination with cisplatin, at 5 µM, stronger effect = higher value) of the same molecule?
A: Its inhibition is -44.7%.

Q: And the inhibition ([9]; BGB combo, at 5 µM)?
A: The inhibition was -14.7%.

Q: What about the inhibition ([9]; at 0.5 µM) of the same molecule?
A: Its inhibition is 19.2% (inactive).

Q: And the inhibition ([9]; cisplatin combo, at 5 µM)?
A: Its inhibition is 9.88%.

Q: What about the inhibition [9, 21] of the same molecule?
A: The inhibition was 15.5%.

Q: What about the inhibition [9, 22] of the same molecule?
A: The inhibition was 24.9%.

Q: And the inhibition ([9]; single agent, at 5 µM)?
A: The inhibition was 15.7%.

Q: What about the inhibition ([10]; BGB IC20 combo, at 0.005 µM) of the same molecule?
A: Its inhibition is -9.62%.

Q: And the inhibition ([10]; BGB IC40 combo, at 0.005 µM)?
A: The inhibition was -29.7%.

Q: What about the inhibition ([10]; BGB IC40 combo, at 0.05 µM) of the same molecule?
A: Its inhibition is -4.73%.

Q: What about the inhibition ([10]; at 0.5 µM) of the same molecule?
A: The inhibition was -22.8% (inactive).

Q: What about the inhibition ([10]; cisplatin combo, at 0.05 µM) of the same molecule?
A: The inhibition was -10.1%.

Q: And the inhibition ([10]; cisplatin combo, at 0.5 µM)?
A: The inhibition was -15%.

Q: What about the inhibition ([10]; cisplatin combo, at 5 µM) of the same molecule?
A: The inhibition was -26%.

Q: What about the inhibition ([10]; measured here: 5 uM single agent, at 5 µM) of the same molecule?
A: The inhibition was -16%.

Q: What about the inhibition ([11]; at 0.5 µM) of the same molecule?
A: Its inhibition is -33% (inactive).

Q: And the inhibition [11, 20]?
A: The inhibition was -55.7%.

Q: What about the inhibition [11, 23] of the same molecule?
A: The inhibition was -42.4%.

Q: What about the inhibition ([11]; measured here: combination with cisplatin, at 5 µM) of the same molecule?
A: The inhibition was -67.1%.

Q: And the inhibition ([12]; at 0.5 µM)?
A: The inhibition was 14.2% (inactive).

Q: And the inhibition ([12]; measured here: with BGB IC20, at 0.5 µM)?
A: The inhibition was 33.7%.

Q: What about the inhibition ([12]; measured here: with BGB IC20, at 5 µM) of the same molecule?
A: The inhibition was 10.5%.

Q: What about the inhibition ([12]; measured here: with cisplatin IC20, at 0.5 µM) of the same molecule?
A: Its inhibition is -3.3%.

Q: And the inhibition ([12]; measured here: with cisplatin IC20, at 5 µM)?
A: Its inhibition is 4.94%.

Q: And the inhibition ([12]; single agent, at 5 µM)?
A: Its inhibition is 15.4%.

Q: What about the inhibition ([13]; at 0.5 µM) of the same molecule?
A: The inhibition was -25.5% (inactive).

Q: What about the inhibition ([13]; measured here: combination with BGB at IC20, at 0.5 µM) of the same molecule?
A: Its inhibition is -15.2%.

Q: And the inhibition ([13]; measured here: combination with cisplatin at IC20, at 0.5 µM)?
A: The inhibition was -29.9%.

Q: What about the inhibition ([14]; at 0.5 µM) of the same molecule?
A: Its inhibition is -6.43% (inactive).

Q: And the inhibition ([14]; measured here: combo with BGB at IC20, at 0.5 µM)?
A: The inhibition was -11.5%.

Q: What about the inhibition ([14]; measured here: combo with cisplatin at IC20, at 0.5 µM) of the same molecule?
A: Its inhibition is -4.57%.

Q: And the inhibition ([15]; at 0.5 µM)?
A: Its inhibition is 0.15% (inactive).

Q: What about the inhibition ([15]; measured here: inhibition with BGB combination, at 0.05 µM) of the same molecule?
A: Its inhibition is -7.89%.

Q: What about the inhibition ([15]; measured here: inhibition with cisplatin combination, at 0.05 µM) of the same molecule?
A: The inhibition was -13.7%.

Q: And the inhibition ([16]; at 0.5 µM)?
A: The inhibition was -12.3% (inactive).

Q: And the inhibition ([16]; measured here: BGB combination, at 0.5 µM)?
A: The inhibition was -9.1%.

Q: And the inhibition ([16]; measured here: BGB combination, at 5 µM)?
A: Its inhibition is -21.6%.

Q: And the inhibition ([16]; measured here: cisplatin combination, at 0.5 µM)?
A: The inhibition was -32.8%.

Q: And the inhibition ([16]; measured here: cisplatin combination, at 5 µM)?
A: Its inhibition is -17.8%.

Q: And the inhibition ([17]; at 0.5 µM)?
A: The inhibition was -24.2% (inactive).

Q: And the inhibition ([17]; cisplatin combination, at 0.5 µM)?
A: The inhibition was -30.1%.

Q: What about the inhibition ([17]; cisplatin combination, at 5 µM) of the same molecule?
A: Its inhibition is -190%.

Q: And the inhibition ([17]; measured here: BGB IC40 combination 0.05 uM, at 0.05 µM)?
A: Its inhibition is -40%.

Q: And the inhibition ([17]; single agent, at 5 µM)?
A: The inhibition was -16.6%.

Q: What about the inhibition ([18]; at 0.5 µM) of the same molecule?
A: The inhibition was -19.3% (inactive).

Q: And the inhibition ([18]; cisplatin combo, at 5 µM)?
A: Its inhibition is -12.1%.

Q: And the inhibition ([18]; measured here: BGB IC40 combination, at 0.05 µM)?
A: Its inhibition is -3.95%.

Q: And the inhibition [18, 23]?
A: The inhibition was -13.9%.

Q: And the inhibition ([18]; single agent, at 5 µM)?
A: Its inhibition is 8.88%.

Q: What about the inhibition ([19]; at 0.5 µM) of the same molecule?
A: The inhibition was 9.43% (inactive).

Q: And the inhibition [19, 21]?
A: The inhibition was 5.59%.

Q: And the inhibition [19, 22]?
A: The inhibition was 9.92%.

Q: And the inhibition ([19]; single agent, at 0.05 µM)?
A: Its inhibition is -39.6%.

Q: What about the inhibition ([19]; single agent, at 5 µM) of the same molecule?
A: Its inhibition is -10.3%.
